# Records with an inconclusive call do not appear. Where a call stands in place of a potency, no number is given. Calls of active or inactive are those of the source. Unless noted, calls come from the whole dose curve; as a rule, active = well fitted curve in the direction sought with a large enough effect; inconclusive = small, poorly fitted or top-dose-only effect, or another doubt; inactive = no such curve, though single readings can be large; an effect the other way counts as inactive or inconclusive. Where a SMILES comes first, the peptide text is derived from it. [ ]: non-standard residue; d: D form. The star is where a group is joined. Dolaproine = CO[C@@H]([C@@H]1CCCN1)[C@@H](C)C(=O)O; Dil = CC[C@H](C)[C@H](NC)[C@@H](CC(=O)O)OC; Doe = c1ccc(C[C@H](N*)c2nccs2)cc1; Aib = CC(C)(N)C(=O)O
# Columns and labels:
# [1] = P-glycoprotein substrates identified in KB-8-5-11 adenocarcinoma cell line, qHTS therapeutic library screen (AID 1346987); note: nearly all actives have a fitted effect of over 65% in size; note: potency is the fitted concentration of half-maximal effect
# In short: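 KB-8-5-11, a colchicine-selected P-gp-overexpressing KB-3-1 subline, was grown without colchicine for the assay. Cells were seeded at 500 cells/well, dosed in concentration-response and incubated 72 h at 37 degree C, 5% CO2. Viability was read by CellTiter-Glo luminescence.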
# [2] = Primary qHTS for inhibitors of nuclear receptor binding SET domain protein 2 (NSD2) in an isogenic RCH-ACV NSD2 p.E1099K mutant (9B) (AID 1645876); note: nearly all actives have a fitted effect of over 70% in size; note: potency is the fitted concentration of half-maximal effect
# [3] = Primary qHTS for inhibitors of nuclear receptor binding SET domain protein 2 (NSD2) in an RCH-ACV wild type WT cells (2C) (AID 1645877); note: nearly all actives have a fitted effect of over 70% in size; note: potency is the fitted concentration of half-maximal effect
# [4] = test system: HEK293; experiment: Cytotoxic Profiling of Annotated Libraries Using Quantitative High-Throughput Screening (AID 1296008); settings: Five cell lines viability, CellTiter-Glo ATP luminescence, 48-72 h; max response: stronger effect = lower value; note: nearly all actives have a fitted effect of over 60% in size
# In short: (§1)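 Compounds were pin-transferred onto cells and incubated 48 or 72 hr at 37 degree Celsius, 95% humidity. CellTiter-Glo was added, plates sat 10 min at room temperature, then ATP-coupled luminescence was imaged as the viability read-out.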
# [5] = test system: HaCat; experiment: as above; settings: Five cell lines viability, CellTiter-Glo ATP luminescence, 48-72 h; max response: stronger effect = lower value
# In short: as §1
# [6] = test system: NIH3T3; experiment: as above; settings: Five cell lines viability, CellTiter-Glo ATP luminescence, 48-72 h; max response: stronger effect = lower value
# In short: as §1
# [7] = test system: HACAT; experiment: qHTS assay to identify novel small-molecules to repurpose for Merkel cell carcinoma treatment (AID 1296009); settings: MCC and control cell lines, CellTiter-Glo viability, 72 h; at 44.8 µM (top of the series) unless noted; note: nearly all actives have a fitted effect of over 60% in size
# In short: (§2)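 qHTS format: cells treated with library compounds in DMSO across 8 (NPC) or 11 (MIPE) concentrations. Readout after 72 hr at 37 degree celsius was CellTiter-Glo luminescence.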
# [8] = test system: SKOV3; experiment: Primary qHTS to identify gynecologic anti-cancer compounds using libraries of approved drugs and bioactive compounds (AID 1345084); settings: Gynecologic cancer cell panel viability, ATPlite luminescence, 48 h; series mostly up to 57.5 µM; note: nearly all actives have a fitted effect of over 55% in size
# In short: (§3)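 Luminescence from the ATPlite ATP-monitoring reagent indicates viable cell number; lower signal means cytotoxicity. Cells received compound 16 h after seeding and were exposed for 48 h across five concentrations.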
# [9] = test system: HeLa; experiment: as above; settings: Gynecologic cancer cell panel viability, ATPlite luminescence, 48 h; series mostly up to 57.5 µM
# In short: as §3
# [10] = P-glycoprotein substrates identified in KB-3-1 adenocarcinoma cell line, qHTS therapeutic library screen (AID 1346986); note: nearly all actives have a fitted effect of over 60% in size
# In short: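 Resistance attributable to P-gp was assessed by comparing AC50 in KB-8-5-11 with parental KB-3-1 and by tariquidar reversal. Cells were exposed 72 h and viability read by CellTiter-Glo.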
# [11] = test system: Zika virus NS2B-NS3 protease (unlinked complex); experiment: Primary screen GU Rhodamine qHTS for Zika virus inhibitors: Unlinked NS2B-NS3 protease assay (AID 1347159); note: nearly all actives have a fitted effect of over 60% in size
# In short: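 Percent inhibition derives from the 15-min fluorescence change (ex 480, em 540 nm), normalized to no-enzyme and no-inhibitor wells. Reactions contained 25 nM NS2B-NS3 complex and 1.5 microM substrate in 10 mM Tris-HCl pH 8.0.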
# [12] = target: Cytochrome P450 2D6 (Homo sapiens) (UniProt P10635); experiment: Cytochrome P450 family 2 subfamily D member 6 (CYP2D6) small molecule antagonists: luciferase biochemical (cell-free) qHTS assay (AID 1645840; active = well fitted curve in the direction sought with a large enough effect in the repeat runs; an effect the other way counts as inactive or inconclusive; note: nearly all actives have a fitted effect of over 55% in size; note: potency is the fitted concentration of half-maximal effect)
# Cytochrome P450 2D6 (Homo sapiens), sequence (P10635 whole entry, looked up): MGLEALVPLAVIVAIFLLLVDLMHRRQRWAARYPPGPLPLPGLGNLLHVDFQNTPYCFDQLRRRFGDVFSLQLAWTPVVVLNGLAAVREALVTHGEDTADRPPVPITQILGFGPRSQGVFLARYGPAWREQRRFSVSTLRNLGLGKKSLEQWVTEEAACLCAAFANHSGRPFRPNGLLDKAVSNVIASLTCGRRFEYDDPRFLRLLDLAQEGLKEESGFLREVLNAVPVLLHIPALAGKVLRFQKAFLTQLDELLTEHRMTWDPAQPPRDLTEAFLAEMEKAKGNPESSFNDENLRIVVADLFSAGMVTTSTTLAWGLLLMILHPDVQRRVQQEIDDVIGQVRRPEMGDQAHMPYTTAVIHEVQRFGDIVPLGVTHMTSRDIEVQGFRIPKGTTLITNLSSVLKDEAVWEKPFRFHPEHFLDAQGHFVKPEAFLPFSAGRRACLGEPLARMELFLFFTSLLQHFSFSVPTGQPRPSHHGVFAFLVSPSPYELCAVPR
# In short: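 P450-Glo luminescent screen: recombinant CYP2D6 enzyme–proluciferin substrate mix preincubated with compound 10 min at room temperature, then NADPH regeneration added for 1 h at room temperature. Detection reagent added for 20 min; luciferin light read as relative luminescence units.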
# [13] = qHTS drug screen for cell cycle checkpoint inhibitors in PARPi-resistant BRCA-mutant ovarian cancer cell lines. (AID 1963452; calls by dose curve); settings: PEO1/OlaR viability, CellTiter-Glo luminescence, 96 h, stronger effect = lower value
# In short: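 PEO1, PEO4 and PEO1/OlaR ovarian cancer cells, 600 per well, exposed 96 h at 37C to a dilution series. Viability read by CellTiter-Glo luminescence, normalized to DMSO and empty wells; activity summarized as Z-AUC.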
# [14] = target: Cytochrome P450 2C9 (Homo sapiens) (UniProt P11712); experiment: Cytochrome P450 family 2 subfamily C member 9 (CYP2C9) small molecule antagonists: luciferase biochemical (cell-free) qHTS assay (AID 1645842; active = well fitted curve in the direction sought with a large enough effect in the repeat runs; an effect the other way counts as inactive or inconclusive; note: potency is the fitted concentration of half-maximal effect; nearly all actives have a fitted effect of over 55% in size)
# Cytochrome P450 2C9 (Homo sapiens), sequence (P11712 whole entry, looked up): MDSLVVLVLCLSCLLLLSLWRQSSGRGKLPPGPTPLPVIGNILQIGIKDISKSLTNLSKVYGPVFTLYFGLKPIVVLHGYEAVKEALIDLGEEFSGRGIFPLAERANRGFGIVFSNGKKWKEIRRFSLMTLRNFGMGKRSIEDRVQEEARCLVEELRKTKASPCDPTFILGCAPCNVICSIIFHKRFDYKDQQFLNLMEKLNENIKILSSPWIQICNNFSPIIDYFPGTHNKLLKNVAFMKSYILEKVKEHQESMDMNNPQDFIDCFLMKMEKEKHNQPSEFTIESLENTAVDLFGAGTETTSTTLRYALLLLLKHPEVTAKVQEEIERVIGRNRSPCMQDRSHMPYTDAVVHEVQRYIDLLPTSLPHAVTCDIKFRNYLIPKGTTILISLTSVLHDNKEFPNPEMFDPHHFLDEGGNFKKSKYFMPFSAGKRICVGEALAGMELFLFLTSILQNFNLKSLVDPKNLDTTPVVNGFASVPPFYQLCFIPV
# In short: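 Luminescence, after 20 min with luciferin detection reagent, reflected CYP2C9 turnover during a 1 h NADPH-driven reaction at 37C. Enzyme-substrate mix contained 0.4% bovine serum albumin and was preincubated with compound 10 min at room temperature.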
# [15] = test system: NIH3T3; experiment: qHTS assay to identify novel small-molecules to repurpose for Merkel cell carcinoma treatment (AID 1296009); settings: MCC and control cell lines, CellTiter-Glo viability, 72 h; at 44.8 µM (top of the series) unless noted; note: nearly all actives have a fitted effect of over 60% in size
# In short: as §2
smiles,measurement,setting,value
CC[C@H](C)[C@@H]([C@@H](CC(=O)N1CCC[C@H]1[C@H](OC)[C@@H](C)C(=O)N[C@@H](Cc1ccccc1)c1nccs1)OC)N(C)C(=O)[C@@H](NC(=O)C(C)(C)N)C(C)C (H-[Aib]V[Dil][Dolaproine]-Doe),Potency,[1],0.146 µM (active)
same,Potency,[2],inactive
same,Potency,[3],inactive
same,max response,[4],-94.9% (inactive)
same,outcome,[5],inactive
same,max response,[6],-54.1% (inactive)
same,outcome,[7],inactive
same,Potency,[8],inactive
C=C1C(=O)O[C@@H]2[C@H]3C(=C)[C@@H](O)C[C@H]3C(=C)C[C@@H](O)[C@@H]12,Potency,[1],inactive
same,Potency,[2],16.3 µM (active)
same,Potency,[3],6.49 µM (active)
same,max response,[5],-4.6% (inactive)
same,Potency,[9],inactive
same,Potency,[8],inactive
CCC1CC2CN3CCc4c([nH]c5ccccc45)C(C(=O)OC)(C2)C13 (configuration not stated),Potency,[10],inactive
same,Potency,[1],inactive
same,Potency,[11],inactive
same,Potency,[2],inactive
same,Potency,[3],inactive
same,max response,[6],-4.92% (inactive)
same,Potency,[9],inactive
NC(=O)[C@@H](CC1CC1)[C@@H](CCC(F)(F)F)C(=O)N[C@H]1N=C(c2ccccc2)c2cccc(F)c2NC1=O,Potency,[1],inactive
same,Potency,[11],inactive
same,Potency,[12],inactive
same,Potency,[2],inactive
same,Potency,[3],inactive
same,Z-AUC,[13],-1.08 (inactive)
same,Z-AUC,[13]; measured here: PEO1 parental Z-AUC,-0.643
same,Z-AUC,[13]; measured here: PEO4 Z-AUC,-1.43
same,max response,[4],0.706% (inactive)
same,max response,[5],-25% (inactive)
same,max response,[6],-16.9% (inactive)
same,Potency,[9],inactive
same,Potency,[8],inactive
O=C1CN=C(c2ccccc2Cl)c2cc(Br)ccc2N1,Potency,[12],13.5 µM (active)
same,Potency,[14],13.5 µM (active)
same,Potency,[2],23 µM (active)
same,Potency,[3],12.9 µM (active)
same,max response,[5],-40.1% (inactive)
same,outcome,[6],inactive
same,outcome,[15],inactive
same,Potency,[9],inactive
